# Reference: PubChem BioAssay
# Calls of active or inactive are those of the source. Unless noted, the rule behind the calls is not given here.
# Assays:
# [1] = A549 cell viability effects, profiling panel, calcein-AM fluorescence, 48 h, basal (AID 1162); settings: higher = more signal; note: test concentration not given here
# [2] = adipocyte viability effects, profiling panel, cell-based, 3T3-L1 adipocytes, calcein-AM fluorescence, 48 h, basal (AID 1163); settings: 3T3-L1 adipocytes viability, higher = more signal; note: test concentration not given here
# [3] = HepG2 cell viability effects, profiling panel, calcein-AM fluorescence, 48 h, basal (AID 1164); settings: higher = more signal; note: test concentration not given here
# [4] = MM1S cell viability effects, profiling panel, calcein-AM fluorescence, 48 h, basal (AID 1165); settings: higher = more signal;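 note: viability of MM1S multiple myeloma cells under basal unstimulated conditions; test concentration not given here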
# [5] = basal RPMI8226 viability, no added stimulus, profiling panel, cell-based, calcein-AM fluorescence, 48 h, PK04 Diversity Set (AID 1166); settings: RPMI8226 myeloma viability, higher = more signal;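 note: cells grown under basal conditions without added stimulus; test concentration not given here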
# [6] = basal HepG2 mitochondrial membrane potential changes, profiling panel, cell-based, JC-1 fluorescence, 24 h, 100 nL compound (AID 1167); settings: higher = more signal; note: test concentration not given here
# [7] = basal 3T3-L1 adipocyte mitochondrial potential changes, profiling panel, cell-based, JC-1 fluorescence, 3T3-L1 adipocytes, 24 h, 100 nL compound (AID 1168); settings: JC-1 mitochondrial fluorescence, higher = more signal, called active from +8 up or from −8 down; note: test concentration not given here
# [8] = basal RPMI8226 mitochondrial membrane potential changes, profiling panel, cell-based, JC-1 fluorescence, 24 h, 100 nL compound (AID 1169); settings: RPMI8226 myeloma, JC-1 mitochondrial potential fluorescence, higher = more signal; note: test concentration not given here
# [9] = basal MM1S mitochondrial membrane potential changes, profiling panel, cell-based, JC-1 fluorescence, 24 h, 100 nL compound (AID 1170); settings: higher = more signal; note: test concentration not given here
# [10] = A549 lung cancer cell viability effects, profiling panel, resazurin fluorescence, 24 h, PK04 Diversity Set (AID 1171); settings: higher = more signal, called active from +8 up or from −8 down; note: test concentration not given here
# [11] = HepG2 liver cancer cell viability effects, profiling panel, resazurin fluorescence, 24 h, PK04 Diversity Set (AID 1172); settings: higher = more signal; note: test concentration not given here
# [12] = basal S. cerevisiae growth modulation, no modifier, primary screen, OD600, strain BY4716, 24 h, basal condition (AID 1173); settings: OD600, 24 h, higher = more signal, called active from +8 up or from −8 down
# [13] = MM1S myeloma cell viability, profiling panel, resazurin fluorescence, basal, 24 h, PK04 Diversity Set (AID 1174); settings: higher = more signal, called active from +8 up or from −8 down;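 note: MM1S multiple myeloma cell line; test concentration not given here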
# [14] = target: Dihydroorotate dehydrogenase (quinone), mitochondrial (Plasmodium falciparum (isolate 3D7)) (UniProt Q08210); assay: PfDHODH enzyme inhibitors, primary screen, biochemical, C-terminal His tag, absorbance 600 nm (AID 1175); settings: DCIP absorbance 600 nm, higher = more signal, called active from +8 up or from −8 down;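 note: recombinant parasite enzyme with a five histidine tag at its C terminus; test concentration not given here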
# [15] = P. aeruginosa biofilm formation inhibitors, primary screen, strain PAO1, LB-PBS medium, absorbance 600 nm (AID 1176); note: test concentration not given here; settings: P. aeruginosa PAO1 growth/biofilm, A600, 12 h; higher = more signal
# [16] = S. cerevisiae RM11-1a growth modifiers, primary screen, strain RM11-1a, OD600, basal, 24 h (AID 1177); settings: OD600, 24 h, higher = more signal, called active from +8 up or from −8 down;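 note: cultures grown under basal conditions with no added stressor; test concentration not given here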
# [17] = E. coli acrAB mutant growth effects, primary screen, E. coli filamentation inducers, strain DRC39, OD650, 24 h (AID 1178); settings: higher = more signal, called active from +8 up or from −8 down;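 note: growth measured as culture turbidity by optical density at 650 nm; test concentration not given here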
# [18] = E. coli acrAB mutant growth effects, primary screen, E. coli filamentation inducers, strain DRC39, OD650, 48 h (AID 1179);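 note: screen aims at cell division blockers that make cells filament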; settings: E. coli DRC39 delta-acrAB growth, higher = more signal, called active from +8 up or from −8 down
# [19] = RPMI8226 myeloma cell viability, profiling panel, resazurin fluorescence, basal, 24 h, PK04 Diversity Set (AID 1180); settings: higher = more signal;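 note: RPMI8826 multiple myeloma cell line at 5000 cells per well; test concentration not given here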
# [20] = target: E3 ubiquitin-protein ligase XIAP (Homo sapiens) (UniProt P98170); assay: XIAP binders, primary screen, biophysical, small-molecule microarray, fluorescence 635 nm (AID 1181); settings: small-molecule microarray binding, higher = more signal;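 note: score merges 667 nm emission and signal to noise over triplicate slides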
# Chain of E3 ubiquitin-protein ligase XIAP (Homo sapiens) (P98170 whole entry, looked up): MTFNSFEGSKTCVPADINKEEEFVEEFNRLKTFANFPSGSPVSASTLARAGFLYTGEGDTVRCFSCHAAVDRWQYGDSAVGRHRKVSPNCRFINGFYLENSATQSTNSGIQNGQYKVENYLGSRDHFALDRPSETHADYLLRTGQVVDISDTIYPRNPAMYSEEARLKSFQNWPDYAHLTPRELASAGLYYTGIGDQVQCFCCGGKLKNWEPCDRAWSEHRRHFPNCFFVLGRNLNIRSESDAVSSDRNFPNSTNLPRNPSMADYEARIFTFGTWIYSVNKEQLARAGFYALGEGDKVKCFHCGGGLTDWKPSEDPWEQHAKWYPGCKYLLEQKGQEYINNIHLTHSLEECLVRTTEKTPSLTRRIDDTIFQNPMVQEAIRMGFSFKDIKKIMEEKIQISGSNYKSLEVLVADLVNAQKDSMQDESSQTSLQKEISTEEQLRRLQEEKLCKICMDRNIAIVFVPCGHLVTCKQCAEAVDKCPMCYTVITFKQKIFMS
# Chain of Dihydroorotate dehydrogenase (quinone), mitochondrial (Plasmodium falciparum (isolate 3D7)) (Q08210 whole entry, looked up): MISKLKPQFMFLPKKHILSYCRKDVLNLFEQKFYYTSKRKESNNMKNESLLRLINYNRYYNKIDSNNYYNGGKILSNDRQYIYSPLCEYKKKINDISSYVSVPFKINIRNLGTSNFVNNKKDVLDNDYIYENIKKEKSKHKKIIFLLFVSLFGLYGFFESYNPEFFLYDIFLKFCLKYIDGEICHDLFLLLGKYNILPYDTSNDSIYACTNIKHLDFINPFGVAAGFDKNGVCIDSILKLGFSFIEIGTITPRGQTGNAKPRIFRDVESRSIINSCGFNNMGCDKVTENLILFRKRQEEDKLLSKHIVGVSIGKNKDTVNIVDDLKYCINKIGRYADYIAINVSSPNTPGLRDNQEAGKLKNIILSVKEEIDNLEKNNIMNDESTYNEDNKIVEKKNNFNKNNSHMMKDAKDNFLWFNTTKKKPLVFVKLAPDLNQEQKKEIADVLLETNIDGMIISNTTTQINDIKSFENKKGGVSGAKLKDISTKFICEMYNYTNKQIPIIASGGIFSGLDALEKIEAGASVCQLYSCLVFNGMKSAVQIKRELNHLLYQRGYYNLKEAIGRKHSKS
Compound,z-score [1],z-score [2],z-score [3],z-score [4],z-score [5],z-score [6],z-score [7],z-score [8],z-score [9],z-score [10],z-score [11],z-score [12],z-score [13],composite z-score [14],z-score [15],z-score [16],z-score [17],z-score [18],z-score [19],composite z-score [20]
CC(C)[C@H]1NC(=O)[C@@]23C(=O)N[C@@H](Cc4ccccc4)C2[C@H](C)[C@@]2(C)O[C@H]2C3/C=C/C/C=C\CNC(=O)[C@H](Cc2ccccc2)NC1=O (stereo not given in full),0.716,-0.144,0.42,-1.08,-1.39,0.5,-0.769 (inactive),-0.132,0.623,-0.739 (inactive),-0.875,-0.516 (inactive),-0.504 (inactive),-0.141 (inactive),-0.377 (inactive),-0.472 (inactive),-0.0953 (inactive),-1.2 (inactive),-1.26,-0.288
Cc1ccccc1C(O)C1C=CC2C(=O)NC(=O)C2N1Nc1ccc(Cl)cc1Cl (stereo not given),-0.235,-0.636,-0.245,-2.93,-1.58,-2.8,-0.879 (inactive),-0.153,0.106,-0.8 (inactive),-2.17,-9.05 (active),-1.03 (inactive),0.107 (inactive),1.15 (inactive),0.251 (inactive),-0.511 (inactive),-0.963 (inactive),-1.25,2.02
CCOC(=O)C[C@H]1[C@H](OC(=O)c2ccc(C(=O)c3ccccc3)cc2)[C@@H](NC(=O)CC(C)C)c2cc(OCCCO)ccc2N1C(=O)Cc1ccc(OC)cc1,-0.206,-0.194,-0.0232,0.467,-0.679,1.88,-0.689 (inactive),0.573,0.288,0.189 (inactive),-0.204,-0.316 (inactive),0.191 (inactive),0.166 (inactive),0.608 (inactive),0.113 (inactive),-0.445 (inactive),-0.0261 (inactive),0.0274,-0.289
CCOC(=O)C1=CCC(c2ccco2)N(S(=O)(=O)c2ccc(C)cc2)C1 (stereo not given),-0.373,0.279,0.34,-2.93,-1.64,-0.843,-1.32 (inactive),0.733,-2.11,0.326 (inactive),1.18,-4.03 (inactive),0.123 (inactive),-2.2 (inactive),-0.253 (inactive),-0.749 (inactive),0.234 (inactive),1.34 (inactive),0.769,0.424
CCc1cccc(NC(=O)O[C@H]2[C@H](OC(=O)Nc3ccccc3)[C@H](OC(=O)Nc3ccccc3)[C@@H](OC)O[C@@H]2CO)c1,-1.97,1.18,-5.14,-3.46,-4.3,-2.34,0.867 (inactive),-1.2,-2.32,-4.35 (inactive),-3.47,0.885 (inactive),-4.46 (inactive),0.0661 (inactive),1.78 (inactive),1.12 (inactive),0.0415 (inactive),0.0166 (inactive),-6.11,0.306
CCOC(=O)C[C@H]1[C@H](OC(=O)c2ccc(-c3ccccc3)cc2)[C@@H](NC(=O)Cc2ccc(OC)cc2)c2cc(OCCCO)ccc2N1C(=O)Cc1ccc(OC)cc1,0.368,0.0052,0.834,0.191,-0.102,2.01,0.262 (inactive),-0.198,-0.128,0.207 (inactive),-0.0383,0.574 (inactive),0.796 (inactive),0.593 (inactive),0.149 (inactive),1.78 (inactive),1.01 (inactive),0.622 (inactive),0.643,-0.0118
C=CCNC(=O)[C@@H]1[C@H]2C(=O)O[C@H](c3ccccc3)[C@H](c3ccccc3)N2[C@H](c2ccc(O)cc2)[C@@]12C(=O)Nc1ccc(C#CCC(C(=O)OC)C(=O)OC)cc12,-0.399,-0.937,-0.6,-3.31,-4.52,-1.76,-0.271 (inactive),-1.25,-2.23,-0.395 (inactive),-0.0043,1.12 (inactive),-6.93 (inactive),-6.73 (inactive),1.54 (inactive),1.4 (inactive),-0.0975 (inactive),-0.112 (inactive),-5.23,-0.274
COC(=O)[C@@]1(Cc2ccccc2CN=[N+]=[N-])N=C(c2ccc(OCCCO)cc2)O[C@H]1c1ccccc1,-2.84,0.658,-4.68,-3.57,-4.03,-2.06,0.315 (inactive),-1.01,-2.53,-2.6 (inactive),-2.6,0.797 (inactive),-5.44 (inactive),1.09 (inactive),1.83 (inactive),2.81 (inactive),0.759 (inactive),-0.783 (inactive),-6.08,0.162
